Assay outcomes (PubChem)
Sampled rows, rich in hits. Any-hit rate of the full collection: about 12%.
Sfp inh: qHTS Assay for Inhibitors of Bacillus subtilis Sfp phosphopantetheinyl transferase (PPTase) | 4'-phosphopantetheinyl transferase ffp (Bacillus subtilis), Q9F4F7 | Biochemical Sfp PPTase activity, qHTS | Potency, µM, most hits filed as inhibitors | 310,000 tested, 3.5% active;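 further: the enzyme is Sfp with the accession as filed and its product quenches rhodamine fluorescence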
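After 15 min at room temperature with compound, 15 nM Sfp received 5 uM rhodamine-CoA plus 12.5 uM BHQ-2-ybbR (50 mM Hepes pH 7.6, 10 mM MgCl2). Rate came from the fluorescence difference over 30 min, ex 525/em 598 nm.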
JMJD2A Tudor inh: qHTS Assay for Inhibitors of JMJD2A-Tudor Domain. AlphaScreen JMJD2A-Tudor / H3K4me3 peptide binding. AID 504339, 2011. 390,000 tested, 4.4% active. Lysine-specific demethylase 4A (Homo sapiens), O75164. Potency, µM (doses to about 114 µM), actives largely listed as inhibitors; further: nearly all actives have a fitted effect of over 50% in size
PLK1 PBD inh: qHTS for Inhibitors of PLK1-PDB (polo-like kinase 1 - polo-box domain): Primary Screen; Serine/threonine-protein kinase PLK1 (Homo sapiens), P53350; AID 720504, 2013; 360,000 tested, 2.8% active; Plk1 PBD binding of FITC phosphopeptide, fluorescence polarization; Potency, µM, hits mostly inhibitors; further: series mostly up to about 57 µM; nearly all actives have a fitted effect of over 65% in size
HP1b chromo inh: HTS for Inhibitors of HP1-beta Chromodomain Interactions with Methylated Histone Tails | AlphaScreen HP1-beta / biotin-H3K9me3 peptide binding | 390,000 tested, 0.56% active | Potency, µM (top dose mostly 114 µM), most hits filed as inhibitors; further: nearly all actives have a fitted effect of over 70% in size
Target sequence (P83916 whole entry, looked up): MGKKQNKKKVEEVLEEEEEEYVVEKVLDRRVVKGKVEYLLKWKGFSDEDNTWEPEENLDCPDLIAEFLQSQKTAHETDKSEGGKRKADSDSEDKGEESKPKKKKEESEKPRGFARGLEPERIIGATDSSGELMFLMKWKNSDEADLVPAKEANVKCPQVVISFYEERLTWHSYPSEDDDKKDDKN
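Compound inhibition of the preformed complex between 50 nM HP1-beta and 50 nM biotinylated H3K9me3 peptide was read by AlphaScreen. Buffer was PBS pH 7.4 with 0.01% Tween-20. Incubations ran 30 min at room temperature, with 10 ug/mL donor/acceptor beads.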
BAZ2B block: qHTS Assay for Inhibitors of BAZ2B; AlphaScreen BAZ2B-H3K14Ac peptide displacement; Potency, µM (highest dose often 114 µM), hits mostly inhibitors; 360,000 tested, 4.4% active; AID 504333, 2011; further: nearly all actives have a fitted effect of over 60% in size
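AlphaScreen displacement: compounds (up to 110uM) incubated 30 min at room temperature with a preformed 50 nM BAZ2B/50 nM biotinylated H3K14Ac peptide complex in PBS pH 7.4 with Tween-20. Donor and acceptor beads at 10 ug/mL final added, 20 min light-protected before reading.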
G9a inh: qHTS Assay for Inhibitors of Histone Lysine Methyltransferase G9a | 350,000 tested, 8.8% active | Histone-lysine N-methyltransferase EHMT2 (Homo sapiens), Q96KQ7 | G9a H3K9 monomethylation, AlphaScreen, 2 h | Potency, µM (series often up to 102 µM), actives largely listed as inhibitors; further: nearly all actives have a fitted effect of over 75% in size
Target sequence (Q96KQ7 913-1193 limits assumed): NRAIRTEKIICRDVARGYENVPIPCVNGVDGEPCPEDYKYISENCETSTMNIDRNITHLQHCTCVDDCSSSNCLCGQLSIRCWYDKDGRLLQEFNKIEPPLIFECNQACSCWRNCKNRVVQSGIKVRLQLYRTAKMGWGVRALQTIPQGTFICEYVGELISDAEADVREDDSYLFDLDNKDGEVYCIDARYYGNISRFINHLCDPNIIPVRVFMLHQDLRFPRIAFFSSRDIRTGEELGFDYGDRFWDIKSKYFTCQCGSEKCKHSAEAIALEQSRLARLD
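AlphaScreen read-out: biotin-H3K9 peptide (500 nM) methylation by 20 nM enzyme with 20 uM SAM, 2 h at room temperature after 15 min compound preincubation; anti-monomethyl H3K9 antibody plus donor/acceptor beads, 10 min dark.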
A number is an active result; [ ] = dose if it differs, or a comment. The call rests on the fitted dose curve; in most records, active means well fitted curve in the direction sought with a large enough effect; inconclusive means small, poorly fitted or top-dose-only effect, or another doubt; inactive means no such curve, though single readings can be large; an effect the other way counts as inactive or inconclusive.

How did COc1ccccc1NS(=O)(=O)c1ccc(NN=C2CCCC2)c([N+](=O)[O-])c1 do in these assays?
Sfp inh: inactive; JMJD2A Tudor inh: 20µM; PLK1 PBD inh: inactive; HP1b chromo inh: inconclusive; BAZ2B block: inconclusive; G9a inh: 25.1µM

How did CC(C)C[C@@H](CC(=O)N[C@@H](CCC(=O)O)CC(=O)O)NC(=O)[C@@H]1CNCC[C@H]1NC(=O)C[C@@H](NC(=O)C[C@H](Cc1ccccc1)NC(=O)[C@@H]1CCCC[C@H]1N)C(C)C do in these assays?
Sfp inh: inactive

How did CCOC(=O)CC1=C(C(=O)OCC)C(c2cccs2)C(C#N)=C(N)O1 (stereo unspecified) do in these assays?
Sfp inh: inactive; JMJD2A Tudor inh: inactive; PLK1 PBD inh: inactive; HP1b chromo inh: inactive; BAZ2B block: inactive; G9a inh: inactive

Results for CCOC(=O)C1=C(C)N=c2s/c(=C/c3cccc(OCC(=O)O)c3)c(=O)n2C1c1ccc(F)cc1 (stereo unspecified) ?
Sfp inh: inactive; BAZ2B block: inconclusive; G9a inh: inconclusive

What do the screens show for `COc1ccccc1C(=O)NC(=O)COC(=O)c1nccnc1N`?
JMJD2A Tudor inh: 39.8µM; PLK1 PBD inh: inactive; HP1b chromo inh: inactive

How did COc1ccc(Cl)cc1NC(=O)CSc1nc(NS(=O)(=O)c2ccccc2)cc(=O)[nH]1 do in these assays?
Sfp inh: inactive; JMJD2A Tudor inh: inconclusive; PLK1 PBD inh: inactive; HP1b chromo inh: inactive; BAZ2B block: inactive; G9a inh: 71µM

How did CCc1noc(C)c1C(=O)OCC(=O)N(C)c1c(N)n(Cc2ccccc2)c(=O)[nH]c1=O do in these assays?
JMJD2A Tudor inh: inactive; PLK1 PBD inh: inactive; HP1b chromo inh: inactive; BAZ2B block: inactive; G9a inh: 50.1µM

Results for CCC(=O)N(CCC(c1ccco1)C(C)C)Cc1ccccc1 (stereo unspecified) ?
Sfp inh: 45µM; JMJD2A Tudor inh: 79µM; PLK1 PBD inh: inconclusive; HP1b chromo inh: inactive; BAZ2B block: inactive

How did Cc1nc2ccccn2c1C(=O)N/N=C/c1cc(C)n(-c2ccc(Br)cc2)c1C do in these assays?
Sfp inh: inactive; JMJD2A Tudor inh: inconclusive; PLK1 PBD inh: inactive; HP1b chromo inh: inactive; BAZ2B block: 44.7µM; G9a inh: inactive

What do the screens show for `COc1cccc(NC(=O)CCc2nc3c(C)nn(-c4ccc(C)cc4)c3n(C)c2=O)c1`?
JMJD2A Tudor inh: inactive; HP1b chromo inh: inactive; BAZ2B block: inactive; G9a inh: inactive

Results for Cc1ccc(S(=O)(=O)Nc2ccc(N=Nc3ccc(O)cc3)cc2)cc1 ?
Sfp inh: inactive; JMJD2A Tudor inh: inconclusive; PLK1 PBD inh: inactive; HP1b chromo inh: inconclusive; BAZ2B block: 45µM; G9a inh: inactive

How did N=C1/C(=C/c2ccc(-c3cccc(C(=O)O)c3)o2)C(=O)N=C2SC=C(c3ccccc3)N12 do in these assays?
Sfp inh: inactive; JMJD2A Tudor inh: 22µM; PLK1 PBD inh: 15µM; HP1b chromo inh: inconclusive; BAZ2B block: 13µM; G9a inh: 40µM

What do the screens show for `COc1ccc(CCNC(=O)Cn2c(C)c3cnn(-c4ccccc4)c(=O)c3c2C)cc1OC`?
JMJD2A Tudor inh: inactive; HP1b chromo inh: inactive; BAZ2B block: inactive; G9a inh: inactive

How did Cn1c2c(c(=O)n1-c1ccccc1)CSCC2 do in these assays?
JMJD2A Tudor inh: inactive; PLK1 PBD inh: inactive; HP1b chromo inh: inactive

What do the screens show for `Cc1cc2ncn(-c3ncccc3[N+](=O)[O-])c2cc1C`?
Sfp inh: 40µM; JMJD2A Tudor inh: inconclusive; PLK1 PBD inh: inactive; HP1b chromo inh: inactive; BAZ2B block: 89µM; G9a inh: 11µM

Results for Cc1cc(C(=O)COC(=O)c2nccnc2N)c(C)n1C ?
Sfp inh: inactive; JMJD2A Tudor inh: inactive; PLK1 PBD inh: inactive; HP1b chromo inh: inactive; G9a inh: inactive

Results for CC(C)(C)c1ccc(/C=N/N2CCN(c3ccccn3)CC2)cc1 ?
Sfp inh: inactive; JMJD2A Tudor inh: inactive; PLK1 PBD inh: inactive; HP1b chromo inh: inactive; BAZ2B block: inactive

What do the screens show for `CC1C2CCC(C2)C1OC(=O)c1ccccc1C(=O)O` (stereo unspecified)?
PLK1 PBD inh: inactive

Results for O=C([C@@H]1Cc2ccccc2CN1)N1CCN(Cc2ccccc2)CC1 ?
Sfp inh: inactive; JMJD2A Tudor inh: inactive; PLK1 PBD inh: inactive; HP1b chromo inh: inactive; BAZ2B block: 79.4µM; G9a inh: 31.6µM

Results for CCOC(=O)c1[nH]c(C)c(/C(O)=C2\C(=O)C(=O)N(CCN(C)C)C2c2ccco2)c1C (stereo unspecified) ?
Sfp inh: inactive; JMJD2A Tudor inh: inconclusive; PLK1 PBD inh: inactive; HP1b chromo inh: inactive; BAZ2B block: inactive; G9a inh: inactive[12.7 µM]

What do the screens show for `Cc1cc2nnc(SC3CCCCN(C(=O)c4ccc(F)cc4)C3=O)n2c2ccccc12` (stereo unspecified)?
Sfp inh: inactive; JMJD2A Tudor inh: inconclusive; PLK1 PBD inh: inactive; HP1b chromo inh: inactive; BAZ2B block: inactive; G9a inh: 39.8µM

How did COc1ccc(OCCOCCN2CCN(C)CC2)cc1 do in these assays?
Sfp inh: inconclusive; JMJD2A Tudor inh: 18µM; PLK1 PBD inh: inactive; HP1b chromo inh: inconclusive; BAZ2B block: 50µM; G9a inh: 22µM

What do the screens show for `Cc1ccc(N2C(=O)/C(=C\c3ccco3)SC2=S)cc1`?
Sfp inh: 14.1µM; JMJD2A Tudor inh: inactive; PLK1 PBD inh: inactive; HP1b chromo inh: inactive; BAZ2B block: 56.2µM; G9a inh: inactive[12.7 µM]

What do the screens show for `CC(C)(C)C(=O)C[n+]1cccc(C(N)=O)c1`?
Sfp inh: inactive; JMJD2A Tudor inh: inactive; PLK1 PBD inh: 30µM; HP1b chromo inh: inactive; BAZ2B block: inactive; G9a inh: inactive

How did COCCN(C(=S)Nc1ccc(C)c(C)c1)C(C)c1ccco1 (stereo unspecified) do in these assays?
Sfp inh: inactive; JMJD2A Tudor inh: inactive; PLK1 PBD inh: inactive; HP1b chromo inh: inactive; BAZ2B block: inactive; G9a inh: inactive

How did CC1(O)CC(C)(C)C(C#N)C(=O)N1 (stereo unspecified) do in these assays?
JMJD2A Tudor inh: inactive; PLK1 PBD inh: inactive; HP1b chromo inh: inactive

Results for CCc1c(C)sc2c1CCN(Cc1ccccc1)C2c1ccccc1 (stereo unspecified) ?
JMJD2A Tudor inh: inactive; HP1b chromo inh: inactive; BAZ2B block: inactive; G9a inh: inactive[12.7 µM]

How did CC(C)CN(CC(C)C)C(=O)c1cc(S(=O)(=O)N2CCCCC2)c[nH]1 do in these assays?
Sfp inh: inactive; JMJD2A Tudor inh: inactive; PLK1 PBD inh: inactive; HP1b chromo inh: inactive; BAZ2B block: inactive; G9a inh: inactive[0.0925 µM]
